# High-throughput results: PubChem, several laboratories
# FBA Mtb inh: Mtb fructose-bisphosphate aldolase inhibition; P9WQA3; purified M. tuberculosis FBA, fluorescence read-out; inhibition, % at 1 µM; 2.3% of 360,000 active; AID 588726;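 also: 0% = vehicle and 100% = reference inhibitor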
# Target sequence (P9WQA3 whole entry, looked up): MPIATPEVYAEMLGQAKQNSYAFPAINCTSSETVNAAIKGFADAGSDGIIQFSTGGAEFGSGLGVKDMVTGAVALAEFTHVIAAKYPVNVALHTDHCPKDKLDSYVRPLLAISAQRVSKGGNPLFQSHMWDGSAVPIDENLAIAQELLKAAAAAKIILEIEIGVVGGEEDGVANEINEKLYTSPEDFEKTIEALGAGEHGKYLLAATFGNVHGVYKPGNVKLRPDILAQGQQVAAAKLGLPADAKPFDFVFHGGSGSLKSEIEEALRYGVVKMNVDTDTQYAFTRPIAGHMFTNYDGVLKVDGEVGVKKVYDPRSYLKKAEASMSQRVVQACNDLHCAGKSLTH
# Mtb UGM inh: blocks M. tuberculosis UGM enzyme. P9WIQ1. purified UGM, fluorescence polarization probe displacement. inhibition, % at 10 µM. 0.06% of 320,000 active. AID 504406; in the data active = inhibition above about 10%, passing the limit was not always enough
# GDH-TPI counter-1: counter-screen for M. tuberculosis FBA inhibitors: GDH-TPI coupled enzymes; AID 588335; 1.2% of 360,000 active; GDH-TPI coupled enzyme counterscreen, NADH absorbance; inhibition, % at 4.8 µM; in the data active = inhibition above about 30%;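 also: 0% = DMSO wells and 100% = wells lacking the enzyme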
# Mtb betalactam: beta-lactam sensitization of Mtb H37Rv | M. tuberculosis H37Rv growth with meropenem, percent inhibition | inhibition, % at 25 µM | 0.27% of 330,000 active; call rule not given here;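 also: growth measured after seven days incubation then overnight dye step; 0% = bacteria only wells and 100% = bacteria with antibiotic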
# Rv3671c protease: Rv3671c (M. tuberculosis) protease inhibition; 0.048% of 320,000 active; inhibition, % at 5.96 µM; AID 2606; P9WHR9; in the data active = inhibition above about 38%;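 also: extracellular domain of Rv3671c used as enzyme; 0% = enzyme with DMSO and 100% = no enzyme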
# RecA splice inh: blocks M. tuberculosis RecA intein splicing; P9WHJ3; cell-free RecA intein splicing, fluorescence; inhibition, % (test concentration not listed); AID 2221; 0.75% of 290,000 active; in the data active = inhibition above about 30%;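 also: 0% = vehicle wells and 100% = reference inhibitor control wells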
# Mtb FBA inh conf: Mtb FBA inhibition, confirmed; shares compounds with FBA Mtb inh; purified M. tuberculosis FBA, fluorescence read-out; inhibition, % at 1 µM; 78% of 5,600 active; AID 651616;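 also: 0% = vehicle wells and 100% = reference inhibitor wells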
# GDH-TPI counter-2: counter-screen for M. tuberculosis FBA inhibitors: GDH-TPI coupled enzyme inhibition; shares compounds with FBA Mtb inh; GDH-TPI coupled enzyme counterscreen, fluorescence; inhibition, % at 1 µM; 81% of 5,600 active; in the data active = inhibition above about 10%
# Active calls of the source: *; ? = inconclusive; · = not tested or not shown; + = active, no number. Only some compounds are listed: those with a hit (about 4% of all), similar ones and a draw of the others. Rule as the data show it, unless noted: active = inhibition above about 27%; inactive = the rest.
SMILES,FBA Mtb inh,Mtb UGM inh,GDH-TPI counter-1,Mtb betalactam,Rv3671c protease,RecA splice inh,Mtb FBA inh conf,GDH-TPI counter-2
O=C(/C=C/c1cccc([N+](=O)[O-])c1)NCC1CCCO1 (configuration not stated),0,-2,-2,7,5,-2,·,·
Cc1ccc(-c2cn3nc(C)c(C)nc3n2)cc1,34*,1,-3,3,3,-254,3,3
COc1cc2[nH]c3c(=O)n(N)c(=O)[nH]c3c2cc1OC,34*,-2,11,4,0,-2,1,-4
COc1ccc(CCNC(=O)C2CCN(S(=O)(=O)N3CC(C)CC(C)C3)CC2)cc1OC (configuration not stated),1,1,2,2,3,0,·,·
COc1cc2[nH]c3c(=O)n(CCN(C(C)C)C(C)C)cnc3c2cc1OC,55*,-4,14,12,-2,2,6,2
COC(=O)C1=CN(c2ccc(F)cc2)C=C(C(=O)OC)C1c1cccc(Br)c1,18,0,0,0,·,-7,·,·
CCN(CC(=O)Nc1ccc2c(c1)OCCO2)S(=O)(=O)c1cccs1,39*,-1,0,-8,-3,2,75*,71*
Cc1nn(-c2ccccc2)c(Cl)c1/C=N/Nc1nc2ccccc2[nH]1,3,-3,-2,-5,0,-2,·,·
COc1cc2cc(CN(CCc3ccccc3C)C(=S)NCCCN3CCOCC3)c(=O)[nH]c2cc1OC,12,4,17,2,-3,·,·,·
CC(Oc1ccccc1)C(=O)N1CCN(c2ccc(N3CCOCC3)nn2)CC1 (configuration not stated),30*,-1,-7,-3,0,-8,1,0
CCN(CC)C(=O)COc1ccc2c3c(c(=O)oc2c1)CCCC3,50*,0,10,2,-5,-56,40*,41*
CCN(Cc1ccccc1)S(=O)(=O)c1cc2[nH]c(=O)c(=O)[nH]c2cc1C,28*,-1,20,?,-5,1,155*,111*
O=C1CCc2cc(NS(=O)(=O)c3ccc([N+](=O)[O-])cc3)cc3c2N1CC3,6,·,7,·,·,6,·,·
CCOC(=O)CSC1=C(C#N)C(c2ccc(C)o2)CC(=O)N1 (configuration not stated),-2,-1,0,3,-2,0,·,·
Cc1ccc(S(=O)(=O)NNC(=S)NC(=O)c2ccc([N+](=O)[O-])cc2)cc1,2,2,8,-1,-1,23,·,·
COc1ccc(-c2cc(=O)c3cc(OC)c(OC)cc3[nH]2)cc1,58*,-3,19,-10,-6,-1,66*,59*
COC(c1ccccc1)c1nnc(CCC(=O)N(C)CCCC2CCCC2)o1 (configuration not stated),28*,-3,3,1,4,3,123*,100*
C=CCN(C(=O)COc1ccccc1)c1nnc(-c2ccncc2)s1,41*,-1,15,-10,-5,1,95*,70*
Cc1cc[n+](-c2[nH]c(=O)sc2/C=N/N=C(\[O-])c2ccccc2)cc1C,-5,·,11,·,·,-4,·,·
Cc1cc(C(=O)c2cnc(/N=C/N(C)C)s2)cc(C)c1O,-5,-1,19,-1,2,-6,·,·
O=C1c2ccccc2-c2nccnc21,20,0,-6,-10,-4,21,·,·
O=C1Nc2ccccc2O/C1=C\c1ccccc1,30*,-5,16,5,5,-3,160*,102*
CCOc1ccccc1CNC(=O)c1ccc2nc(N3CCOCC3)sc2c1,1,1,-9,16,-2,-1,·,·
O=S(=O)(O)c1cccc2cccc(Nc3ccccc3)c12,95*,-1,31*,-9,-1,-17,+,+
Cn1c(/C=N/n2cnnc2)nc2ccccc21,45*,1,37*,10,4,0,14,-3
COc1ccc(-c2cc3ccccc3oc2=O)cc1,60*,2,13,4,-8,-1,+,+
O=c1cc(-c2ccccc2)[nH]c2nc3ccccc3n12,51*,0,16,?,-27,-2,+,+
